Here are results for 15 compounds from PubChem BioAssay (Tox21).

A short description of assay [1]: qHTS assay to identify small molecule antagonists of the glucocorticoid receptor (GR) signaling pathway - cell viability counter screen (AID 720693). Further: nearly all actives have a fitted effect of over 55% in size.
Assay [2] is described as follows: qHTS assay for identifying genotoxic compounds that show differential cytotoxicity against isogenic chicken DT40 cell lines with known DNA damage response pathways - wild type cell line (AID 743012). Further: nearly all actives have a fitted effect of over 60% in size. Further: potency means the concentration at half of the fitted maximal effect. The essentials: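 Viability of DNA repair-proficient chicken DT40 cells was assessed by CellTiter-Glo luminescence following 40 h compound exposure at 37 C/5% CO2.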
(In general: Quantitative high-throughput screening tests each substance at several concentrations.)

Assay [3] in a line: qHTS assay for identifying genotoxic compounds that show differential cytotoxicity against isogenic chicken DT40 cell lines with known DNA damage response pathways - Rev3 mutant cell line (AID 743014). Further: nearly all actives have a fitted effect of over 55% in size. Further: potency means the concentration at half of the fitted maximal effect.
Assay [4] in a line: qHTS assay for identifying genotoxic compounds that show differential cytotoxicity against isogenic chicken DT40 cell lines with known DNA damage response pathways - Rad54/Ku70 mutant cell line (AID 743015). Further: nearly all actives have a fitted effect of over 60% in size. Further: potency means the concentration at half of the fitted maximal effect.
Assay [5] is described as follows: qHTS assay to identify small molecule antagonists of the androgen receptor (AR) signaling pathway - cell viability counter screen (AID 743033; further: nearly all actives have a fitted effect of over 45% in size).
The target of assay [6] is Androgen receptor (Homo sapiens) (UniProt P10275). Nature of the assay: qHTS assay to identify small molecule agonists of the androgen receptor (AR) signaling pathway (AID 743036; active means well fitted activation curve with a large enough effect in the signal ratio in the repeat runs, with a control signal flat, not every such curve was filed as active; the % refers to the signal ratio). The essentials: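 Agonist activity was scored by beta-lactamase reporter fluorescence in stably transfected HEK293 cells exposed to compounds for 16 h at 37C and 5% CO2. Substrate loading took 2 h at room temperature.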
Sequence of Androgen receptor (Homo sapiens) (P10275 whole entry, looked up): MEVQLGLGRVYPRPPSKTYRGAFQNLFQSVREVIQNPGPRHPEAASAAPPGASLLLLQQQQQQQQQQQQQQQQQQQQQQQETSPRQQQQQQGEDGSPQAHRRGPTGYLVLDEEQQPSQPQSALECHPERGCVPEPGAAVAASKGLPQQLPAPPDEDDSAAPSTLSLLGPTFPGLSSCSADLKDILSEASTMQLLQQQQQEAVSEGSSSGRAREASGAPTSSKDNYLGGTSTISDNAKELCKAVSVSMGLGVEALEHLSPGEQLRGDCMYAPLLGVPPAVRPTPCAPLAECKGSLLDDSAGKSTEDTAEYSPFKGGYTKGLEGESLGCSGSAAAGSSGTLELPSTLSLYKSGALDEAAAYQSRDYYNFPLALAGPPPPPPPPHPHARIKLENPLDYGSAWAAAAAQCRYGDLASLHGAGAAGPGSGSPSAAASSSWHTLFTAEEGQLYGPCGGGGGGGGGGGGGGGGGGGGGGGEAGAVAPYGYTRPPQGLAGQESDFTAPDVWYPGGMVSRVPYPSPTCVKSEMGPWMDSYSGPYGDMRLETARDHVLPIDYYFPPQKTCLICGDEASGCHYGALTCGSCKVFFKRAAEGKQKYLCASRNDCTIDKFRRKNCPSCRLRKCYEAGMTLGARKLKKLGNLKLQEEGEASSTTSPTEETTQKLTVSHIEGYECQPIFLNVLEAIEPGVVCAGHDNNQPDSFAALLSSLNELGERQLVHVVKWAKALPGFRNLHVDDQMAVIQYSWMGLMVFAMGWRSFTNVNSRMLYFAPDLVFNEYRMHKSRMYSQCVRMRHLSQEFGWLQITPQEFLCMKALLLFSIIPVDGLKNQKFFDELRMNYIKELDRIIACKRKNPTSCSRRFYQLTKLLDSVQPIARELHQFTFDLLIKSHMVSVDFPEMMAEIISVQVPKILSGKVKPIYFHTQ

Assay [7] has the same target. Nature of the assay: qHTS assay to identify small molecule agonists of the androgen receptor (AR) signaling pathway using the MDA cell line (AID 743040; further: nearly all actives have a fitted effect of over 20% in size). Put shortly: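 Stable MMTV-luciferase reporter in MDA-kb2 cells; note the promoter carries GR as well as AR response elements. 16 h compound treatment, 37C, 0% CO2; ONE-Glo luminescence endpoint.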
Assay [8] has the same target. Nature of the assay: qHTS assay to identify small molecule antagonists of the androgen receptor (AR) signaling pathway using the MDA cell line (AID 743042; further: nearly all actives have a fitted effect of over 55% in size). Put shortly: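 Antagonist mode: compounds plus R1881 agonist added to MDA-kb2 AR-luc cells, incubated 16 h at 37C. Luciferase reporter luminescence quantified, with multiplexed CellTiter-Fluor readout for cell viability.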

Assay [9] can be described thus: qHTS assay to identify small molecule antagonists of the thyroid receptor (TR) signaling pathway (AID 743065). Further: nearly all actives have a fitted effect of over 55% in size. Further: potency means the concentration at half of the fitted maximal effect. On activity, negative = inhibition: series mostly up to about 70 µM. The essentials:
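Antagonism measured as loss of luciferase signal in GH3 cells stably carrying a TRE-luciferase reporter, co-treated with compound and T3 (1 nM final) for 23.5 h at 37 C. Viability was read in the same well by CellTiter-Fluor.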

Assay [10] concerns thyroid hormone receptor (rat, GH3 cells). Nature of the assay: qHTS assay to identify small molecule agonists of the thyroid receptor (TR) signaling pathway (AID 743066; calls by dose curve; further: potency means the concentration at half of the fitted maximal effect).
Assay [11] is described as follows: qHTS assay to identify small molecule antagonists of the estrogen receptor alpha (ER-alpha) signaling pathway - cell viability counter screen (AID 743074; calls by dose curve; further: nearly all actives have a fitted effect of over 45% in size).
Assay [12] can be described thus: qHTS assay to identify small molecule antagonists of the estrogen receptor alpha (ER-alpha) signaling pathway using the BG1 cell line - cell viability counter screen (AID 743081).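 Further: compound given together with 17beta-estradiol as the ER stimulus; nearly all actives have a fitted effect of over 45% in size.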 Further: potency means the concentration at half of the fitted maximal effect. On activity change, negative = cytotoxicity: series mostly up to about 70 µM.
The target in assay [13] is Androgen receptor (Homo sapiens) (UniProt P10275). Nature of the assay: qHTS assay to identify small molecule antagonists of the androgen receptor (AR) signaling pathway (AID 743035; active means well fitted inhibition curve with a large enough effect in the signal ratio in the repeat runs, not every such curve was filed as active; the % refers to the signal ratio). The essentials:
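Reporter HEK293 cells were exposed to compounds and R1881 overnight (16 h, 37C); beta-lactamase activity was then quantified by FRET fluorescence.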

Assay [14] is described as follows: qHTS assay to identify small molecule antagonists of the thyroid receptor (TR) signaling pathway - cell viability counter screen (AID 743064). Further: nearly all actives have a fitted effect of over 50% in size. Further: potency means the concentration at half of the fitted maximal effect. The essentials: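 Same-well viability check: GH3.TRE-Luc cells stimulated with 1 nM T3 alongside test compound for 23.5 h, followed by CellTiter-Fluor fluorescence.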
The target in assay [15] is Estrogen receptor (Homo sapiens) (UniProt P03372). Nature of the assay: qHTS assay to identify small molecule agonists of the estrogen receptor alpha (ER-alpha) signaling pathway (AID 743075; calls by dose curve).
Sequence of Estrogen receptor (Homo sapiens) (P03372 whole entry, looked up): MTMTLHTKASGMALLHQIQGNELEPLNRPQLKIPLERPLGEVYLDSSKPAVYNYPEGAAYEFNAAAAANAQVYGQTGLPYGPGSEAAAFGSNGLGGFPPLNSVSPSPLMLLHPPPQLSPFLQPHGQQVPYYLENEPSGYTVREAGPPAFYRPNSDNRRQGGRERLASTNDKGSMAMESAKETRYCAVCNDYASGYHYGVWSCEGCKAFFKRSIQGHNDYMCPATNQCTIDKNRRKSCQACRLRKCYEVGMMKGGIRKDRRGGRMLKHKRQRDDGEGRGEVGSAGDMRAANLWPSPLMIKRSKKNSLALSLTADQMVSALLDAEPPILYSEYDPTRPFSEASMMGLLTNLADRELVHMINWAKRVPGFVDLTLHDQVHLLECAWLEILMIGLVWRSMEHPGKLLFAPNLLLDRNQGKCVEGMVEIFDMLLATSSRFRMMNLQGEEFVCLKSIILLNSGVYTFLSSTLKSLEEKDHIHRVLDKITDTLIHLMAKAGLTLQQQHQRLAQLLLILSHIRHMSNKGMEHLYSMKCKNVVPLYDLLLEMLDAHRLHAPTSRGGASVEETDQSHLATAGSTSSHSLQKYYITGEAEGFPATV
Assay [16] has the same target. Nature of the assay: qHTS assay to identify small molecule agonists of the estrogen receptor alpha (ER-alpha) signaling pathway using the BG1 cell line (AID 743079). Further: nearly all actives have a fitted effect of over 20% in size.
Assay [17] can be described thus: qHTS assay to identify small molecule antagonists of the estrogen receptor alpha (ER-alpha) signaling pathway using the BG1 cell line (AID 743080; calls by dose curve;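 further: BG1 cells stimulated with 17beta-estradiol alongside compound; series mostly up to about 70 µM; nearly all actives have a fitted effect of over 25% in size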). Put shortly:
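Seeding, 24 h rest, compound transfer from DMSO, 17beta-estradiol addition, 21.5 h incubation, CellTiter-Fluor (30 min, 37 C), then ONE-Glo (30 min, room temperature): this sequence was run on BG1-Luc-4E2 reporter cells.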

Assay [18] has as its target Aromatase (Homo sapiens) (UniProt P11511). Nature of the assay: qHTS assay to identify aromatase inhibitors (AID 743083).
Assay [19] is described as follows: qHTS assay to identify small molecule antagonists of the androgen receptor (AR) signaling pathway using the MDA cell line - cell viability counter screen (AID 743041; further: nearly all actives have a fitted effect of over 45% in size). Put shortly: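 Using the breast carcinoma line MDA-kb2 AR-luc, test chemicals were co-incubated with R1881 for 16 h; CellTiter-Fluor reagent, added at 15.5 h, provided a fluorescence measure of live cells.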

The target in assay [20] is Estrogen receptor (Homo sapiens) (UniProt P03372). Nature of the assay: qHTS assay to identify small molecule antagonists of the estrogen receptor alpha (ER-alpha) signaling pathway (AID 743069; active means well fitted curve in the direction sought with a large enough effect in the signal ratio in the repeat runs, not every such curve was filed as active; the % refers to the signal ratio). Put shortly:
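Fluorescence intensity from a beta-lactamase FRET substrate served as the read-out. Cells: HEK293 with stably integrated ER-alpha-UAS-bla reporter. Agonist 17beta-estradiol was co-added with compounds; incubation 18 hr at 37C, substrate 2 hr at room temperature.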

Several values for one entry are separate records, joined by “and”; a condition that tells them apart may be missing. Identical values can stand only once. Records with an inconclusive call do not appear. Some structures have more than one record in an assay (separate samples or runs), and their calls can disagree. Activity calls are given as the source filed them. Unless noted, the call rests on the fitted dose curve; in most records, active means well fitted curve in the direction sought with a large enough effect in the repeat runs; inconclusive means weak or mixed curves; inactive means no such curve, though single readings can be large; an effect the other way counts as inactive or inconclusive.
On the % scale 0 is the no-effect control and ±100 the full control effect.

Sequence of Aromatase (Homo sapiens) (P11511 whole entry, looked up): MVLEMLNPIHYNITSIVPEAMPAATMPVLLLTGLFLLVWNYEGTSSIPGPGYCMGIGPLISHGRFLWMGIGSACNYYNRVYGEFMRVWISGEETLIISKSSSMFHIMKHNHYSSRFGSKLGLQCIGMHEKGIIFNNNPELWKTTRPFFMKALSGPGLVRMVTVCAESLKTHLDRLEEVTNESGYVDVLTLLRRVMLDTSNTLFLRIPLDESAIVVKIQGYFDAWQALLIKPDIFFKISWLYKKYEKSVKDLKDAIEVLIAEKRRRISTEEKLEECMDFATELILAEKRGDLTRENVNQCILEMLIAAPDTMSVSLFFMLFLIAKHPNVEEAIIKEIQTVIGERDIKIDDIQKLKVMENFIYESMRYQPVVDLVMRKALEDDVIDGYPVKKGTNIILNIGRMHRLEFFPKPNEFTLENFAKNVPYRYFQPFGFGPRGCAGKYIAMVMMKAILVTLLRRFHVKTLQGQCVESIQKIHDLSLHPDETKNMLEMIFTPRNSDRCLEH

On to `Nc1ccc(N)c2c1C(=O)c1ccccc1C2=O`, for which the Potency result in assay [1], in [5], in assay [6], in assay [7], in [8] and in assay [10] was “inactive” in each case. The Potency entry in assay [11] is “inactive”. The Potency in [2] was 17.2 µM (active); in assay [3], 27.3 µM (active); in assay [4], 7.7 µM (active); in [9], 24.3 µM (active); in assay [12], 24.3 µM (active).
For `CCCCCC[C@@H](O)C/C=C\CCCCCCCC(=O)OC`, the Potency result in [1], in assay [2], in [3], in [4], in assay [5] and in [13] was “inactive” each time. The Potency result in assay [6], in assay [7], in assay [8], in [14], in assay [9] and in assay [10] was “inactive” in each case. Moreover, the Potency entry in [11], in assay [15], in assay [16], in [17], in assay [12] and in assay [18] was “inactive” throughout.
As to `CC(=O)NO`, the Potency entry in assay [1], in assay [2], in assay [3], in assay [4], in assay [5] and in [13] was “inactive” each time. Besides, the Potency entry in [6], in [7], in [19], in assay [8], in assay [9] and in assay [10] was “inactive” throughout. For the same compound, the Potency result in [11], in [12] and in assay [18] was “inactive” each time.
On to `CCOC(=O)COC(=O)c1cc(Oc2ccc(C(F)(F)F)cc2Cl)ccc1[N+](=O)[O-]`, for which the Potency result in [1], in assay [5], in assay [6], in assay [7], in assay [19] and in assay [8] was “inactive” in each case. Further, the Potency result in assay [14], in assay [9], in [10], in assay [11] and in [12] was “inactive” in each case. Also, the results for the Potency in assay [2], in assay [3] and in assay [4] were 21.7 µM (active), 12.2 µM (active) and 19.3 µM (active), respectively.
On to `CCCCc1ncc(/C=C(\Cc2cccs2)C(=O)O)n1Cc1ccc(C(=O)O)cc1`, for which the Potency entry in [1], in [2], in assay [3], in assay [4], in [5] and in assay [19] was “inactive” in each case. Further, the Potency result in assay [14], in [9], in assay [10], in [11], in assay [12] and in [18] was “inactive” throughout.
As to `OCCN1CCN(CCCN2c3ccccc3C=Cc3ccccc32)CC1`, the Potency result in [1], in [5], in assay [19], in assay [10], in assay [11] and in assay [15] was “inactive” throughout. The Potency entry in assay [16], in assay [17] and in assay [18] was “inactive” each time. Further, the Potency is 5.96 µM (active) and 13.3 µM (active) in assay [2]; 1.68 µM (active) and 15 µM (active) in [3]; 8.41 µM (active) and 26.6 µM (active) in [4]; 6.68 µM (active) and 7.5 µM (active) in [14]; 11.9 µM (active) and 26.6 µM (active) in [9]; 10.6 µM (active) and inactive in [12].
As for `CCCCO`, the Potency result in assay [1], in assay [2], in assay [3], in [4], in [5] and in [19] was “inactive” in each case. The Potency entry in [14], in [9], in assay [10], in [11], in [12] and in [18] was “inactive” in each case.
For `CC1CCC(=O)C1=O` (stereo not drawn), the Potency entry in assay [1], in assay [2], in [3], in assay [4], in assay [5] and in assay [19] was “inactive” in each case. The Potency result in assay [14], in [9], in [10], in assay [11], in assay [15] and in [16] was “inactive” throughout. Moreover, the Potency result in [17], in assay [12] and in assay [18] was “inactive” throughout.
For the compound `Cc1ncc(CO)c(C=O)c1O`, the Potency result in assay [1], in assay [2], in assay [3], in assay [4], in assay [5] and in assay [19] was “inactive” throughout. Moreover, the Potency entry in [14], in assay [9], in assay [10], in assay [20], in [11] and in assay [15] was “inactive” throughout. For the same compound, the Potency result in [16], in assay [17], in [12] and in assay [18] was “inactive” each time.
In the case of `CCOC(=O)C(F)(F)F`, the Potency entry in assay [1], in assay [2], in [4], in [5], in assay [19] and in assay [14] was “inactive” in each case. Further, the Potency result in assay [9], in [10], in assay [11], in assay [12] and in assay [18] was “inactive” throughout. In addition, in assay [3], the Potency was 34.4 µM (active).
As to `CNCCCN1c2ccccc2CCc2ccccc21`, the Potency result in assay [1], in [5], in assay [6], in assay [7], in [19] and in [8] was “inactive” in each case. For the same compound, the Potency result in assay [20], in assay [11], in assay [15], in assay [16], in [17] and in assay [12] was “inactive” in each case. The Potency result in assay [18] is “inactive”. The Potency in assay [2] is 4.52 µM (active); in [3], 16 µM (active); in [4], 11.4 µM (active); in assay [14] it was 8.04 µM (active); in assay [9], 12.7 µM (active).
For `C=C(C)C(=O)OCCO`, the Potency result in assay [1], in assay [2], in assay [3], in assay [4], in assay [5] and in [19] was “inactive” each time. Also, the Potency result in [14], in [9], in assay [10], in assay [11], in assay [15] and in [16] was “inactive” throughout. Moreover, the Potency result in assay [17], in [12] and in [18] was “inactive” each time.
`NCC(=O)CCC(=O)O`: the Potency entry in [1], in assay [2], in assay [3], in assay [4], in [5] and in assay [19] was “inactive” each time. Further, the Potency result in [14], in assay [9], in assay [11], in assay [15], in assay [16] and in assay [17] was “inactive” each time. Moreover, the Potency result in assay [12] and in [18] was “inactive” each time. Also, the Potency in [10] was 26.6 µM (active).
As to `Brc1c2ccccc2c(Br)c2ccccc12`, the viability change, negative = cytotoxic in [1] was -12.6% [at 7.04 µM] (inactive); in [19], 2.16% [at 8.47 µM] (inactive). The activity change, negative = cytotoxicity in [2] is 2.6% [at 8.52 µM] (inactive); in assay [4], 3.28% [at 8.55 µM] (inactive); in assay [5], 0.327% [at 7.04 µM] (inactive); in assay [12], 5.65% [at 8.47 µM] (inactive). The activity, negative = cytotoxicity in assay [3] is 2.95% [at 8.53 µM] (inactive); in [11], 9.03% [at 6.72 µM] (inactive). Also, in [14], the activity change, negative = cytotoxic was 6.61% [at 8.44 µM] (inactive). The activity, negative = inhibition was 5.77% [at 8.44 µM] (inactive) in assay [9] and 17% [at 6.71 µM] (inactive) in assay [20]. Further, the values for the activation in assay [10] and in [16] were 0.426% [at 8.08 µM] (inactive) and -3.1% [at 8.47 µM] (inactive), respectively. Further, in [17], the activity change, negative = inhibition is -5.5% [at 8.47 µM] (inactive).
Consider `COc1ccc(C(=O)N2CCN(CC(=O)N3CCOCC3)CC2)cc1`, for which the Potency result in [1], in assay [2], in assay [3], in [4], in assay [5] and in assay [19] was “inactive” each time. For the same compound, the Potency entry in assay [14], in assay [9], in assay [10], in assay [11], in assay [15] and in [16] was “inactive” each time. Also, the Potency result in assay [17], in assay [12] and in assay [18] was “inactive” in each case.
